The results in this text go back to PubChem BioAssay (NCATS).

The structures appear in SMILES notation. Where “and” joins values, the source holds several entries; their conditions need not be identical. Equal entries are not always repeated. Results filed as inconclusive are left out. Calls of active or inactive are those of the source. The call rests on the fitted dose curve; in most records, active means well fitted activation curve with a large enough effect; inconclusive means small, poorly fitted or top-dose-only effect; inactive means no such curve, though single readings can be large or run the other way.
Potency means the concentration at half of the fitted maximal effect.

Cellular tumor antigen p53 (Homo sapiens), sequence (P04637 whole entry, looked up): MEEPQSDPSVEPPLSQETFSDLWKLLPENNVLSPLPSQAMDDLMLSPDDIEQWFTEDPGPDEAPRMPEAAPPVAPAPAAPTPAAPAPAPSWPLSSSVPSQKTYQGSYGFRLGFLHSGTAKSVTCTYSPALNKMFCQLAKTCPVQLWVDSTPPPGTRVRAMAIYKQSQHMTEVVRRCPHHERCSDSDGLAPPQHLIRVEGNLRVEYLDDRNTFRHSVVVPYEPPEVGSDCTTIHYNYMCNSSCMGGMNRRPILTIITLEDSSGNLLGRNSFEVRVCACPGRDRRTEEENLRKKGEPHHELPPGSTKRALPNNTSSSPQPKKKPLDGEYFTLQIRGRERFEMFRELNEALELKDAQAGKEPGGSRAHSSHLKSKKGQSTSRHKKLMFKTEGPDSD

The target in the experiment is Cellular tumor antigen p53 (Homo sapiens) (UniProt P04637). Nature of the experiment: Primary qHTS for small molecule compounds that upregulate eGFP-tagged delta133p53alpha (in N-terminal) cells. (AID 2060322). Further: nearly all actives have a fitted effect of over 75% in size.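 On activation: series mostly up to about 56 µM; 0% = DMSO vehicle and 100% = reference activator.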 The settings on record: NCI-H358 eGFP-delta133p53alpha fluorescence, 24 h; activation: stronger effect = higher value. Summed up:
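NCI-H358 cells pre-induced 24 h with 10 ng/ml doxycycline to express N-terminal eGFP-delta133p53alpha, then dosed 24 h at 37C without doxycycline; fixed, Hoechst-stained, GFP intensity by laser scanning cytometry, normalized to DMSO (0%) and 57.5 uM 5-azacytidine (100%).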
For the compound `Cc1oc(=O)oc1COC(=O)[C@@H]1N2C(=O)[C@@H](NC(=O)[C@H](N)c3ccccc3)[C@H]2SC1(C)C`, the activation was -5.08% (inactive). Same read-out and setting: then `CC(=O)Nc1ccc(/C=N/NC(N)=S)cc1`, with -14.2% (inactive). For the compound `CS[C@H]1SC[C@@H]2C(=O)N(C)[C@H](C(C)C)C(=O)OC[C@H](NC(=O)c3cnc4ccccc4n3)C(=O)N[C@H](C)C(=O)N(C)[C@@H]1C(=O)N(C)[C@H](C(C)C)C(=O)OC[C@H](NC(=O)c1cnc3ccccc3n1)C(=O)N[C@H](C)C(=O)N2C`, the Potency was 34.3 nM (active).

Take `CCc1cc(Cl)c(OC)c(C(=O)NC[C@@H]2CCCN2CC)c1O`: the activation was 13.4% (inactive). The same measure, in the same setting: the result for `O=C(O)CC(O)C(=O)O` (stereo not given) reads -26.6% (inactive). The same measure, in the same setting: then `Cc1c(O)cccc1C(=O)N[C@@H](CSc1ccccc1)[C@H](O)CN1C[C@H]2CCCC[C@@H]2C[C@@H]1C(=O)NC(C)(C)C`, with -23% (inactive); and `CC1CCC2(OC1)OC1CC3C4CCC5C[C@@H](O[C@@H]6O[C@H](CO[C@@H]7OC[C@@H](O)[C@H](O)[C@H]7O)[C@H](O)[C@H](O)[C@H]6O)CC[C@]5(C)C4CC[C@]3(C)C1C2C` (stereo not given in full), with 8.4% (inactive); and `CCC(C(=O)OCCN(CC)CC)c1ccccc1` (stereo not given), with -1.67% (inactive). On the same count and under the same terms, then `Nc1ccc(C(=O)N2CC3CC(CN(Cc4ccccc4)C3)C2)cc1`, with -6.21% (inactive); and `CCCCCCc1ccc(O)cc1O`, with 3.35% (inactive). Consider `OC[C@H]1O[C@@H](O[C@H]2[C@@H](O)[C@@](O)(CO)O[C@@H]2CO)[C@H](O)[C@@H](O)[C@@H]1O`, for which the activation was 0.771% (inactive). Same read-out and setting: then `OC1(c2ccc(Cl)cc2)CCNCC1`, with -8.47% (inactive); and `O=c1[nH]c2ccccc2c(=O)n1CCCl`, with 6.21% (inactive).

Regarding `OC[C@]1(O)OC[C@@H](O)[C@H](O)[C@@H]1O`, the activation was -16.7% (inactive). The same measure, in the same setting: then `Nc1ccc(C(=O)NCC(=O)O)cc1`, with -8.47% (inactive). Turning to `CCN(CC)C(=O)C1CN2CCc3cc(OC)c(OC)cc3C2CC1OC(C)=O` (stereo not given), the activation is -9.21% (inactive). Still for that read-out and setting: the result for `O=C(O)c1cn(C2CC2)c2cc(Cl)c(F)cc2c1=O` reads 11.9% (inactive); that for `CN[C@@H]1[C@@H](O)[C@@H](O[C@@H]2[C@@H](O)[C@H](O[C@H]3O[C@H](CN)[C@@H](O)[C@H](O)[C@@H]3O)[C@@H](N)C[C@@H]2NC(=O)[C@@H](O)CN)OC[C@]1(C)O`, -2.48% (inactive). Turning to `CC[C@@]1(O)C(=O)OCc2c1cc1n(c2=O)Cc2c-1nc1ccccc1c2/C=N/OC(C)(C)C`, the Potency is 97.8 nM (active). As for `CC=C1C2C=C(C)CC1(N)c1ccc(=O)[nH]c1C2` (stereo not given), the activation is -14.9% (inactive). For `NC(=O)N/N=C/c1ccc([N+](=O)[O-])o1`, the activation is 16.7% (inactive) and -23.4% (inactive).

Regarding `CN=C(NC#N)NCCSCc1csc(N=C(N)N)n1`, the activation is 9.6% (inactive). Still for that read-out and setting: then `Cc1cccc(C)c1OCC(=O)N[C@@H](Cc1ccccc1)[C@@H](O)C[C@H](Cc1ccccc1)NC(=O)[C@H](C(C)C)N1CCCNC1=O`, with -5.4% (inactive) and 28.8% (inactive); and `Oc1ccccc1C=NCc1ccccc1`, with -19.2% (inactive). Still for that read-out and setting: then `C[C@@H]1CCN(C(=O)[C@H](CCCN=C(N)N)NS(=O)(=O)c2cccc3c2NC[C@H](C)C3)[C@@H](C(=O)O)C1`, with 2.82% (inactive); and `O=C(O)CCC(=O)c1ccc(-c2ccccc2)cc1`, with -11.9% (inactive). On the same count and under the same terms, the result for `CN1CCN(C2=Nc3cc(F)ccc3Cc3ccccc32)CC1` reads -11.9% (inactive); that for `CCCCCCCCCCCCCCCC(=O)OC[C@@H](NC(=O)C(Cl)Cl)[C@H](O)c1ccc([N+](=O)[O-])cc1`, 7.1% (inactive). `O=C(O)CCNC(=O)c1ccccc1`: the activation is -12.6% (inactive). Same read-out and setting: the result for `FC(F)(F)C(F)(F)C(F)(F)C(F)(F)C(F)(F)C(F)(F)C(F)(F)C(F)(F)Br` reads -14.1% (inactive); that for `N#C/C(=C1/SC[C@@H](c2ccc(Cl)cc2Cl)S1)n1ccnc1`, -25.9% (inactive); that for `Cc1cc(-c2ccccc2)nnc1NCCN1CCOCC1`, 16.4% (inactive).

With `CO/N=C(/C(=O)N[C@@H]1C(=O)N2C(C(=O)OCOC(=O)C(C)(C)C)=C(C)CS[C@H]12)c1csc(N)n1`, the activation was -20.9% (inactive). Turning to `CC(Cc1cccc(C(F)(F)F)c1)NCCOC(=O)c1ccccc1` (stereo not given), the activation was 17.6% (inactive). The same measure, in the same setting: then `CC(C)c1onc(-c2c(Cl)cccc2Cl)c1COc1ccc(C=Cc2cccc(C(=O)O)c2)c(Cl)c1`, with -0.915% (inactive); and `CC1(C)OC[C@@H](COC(=O)CCc2ccc(OC[C@@H](O)CNCCNC(=O)N3CCOCC3)cc2)O1`, with 10% (inactive); and `O=C(O)c1ccccc1Nc1cc(Cl)ccc1C(=O)O`, with -31% (inactive). Same read-out and setting: then `CCC1NC(=O)c2cc(S(N)(=O)=O)c(Cl)cc2N1` (stereo not given), with -21.8% (inactive); and `CN(C)CCN(Cc1ccc(Cl)cc1)c1ccccn1`, with 1.96% (inactive). Still for that read-out and setting: the result for `C/C(=N/NC(=O)c1ccncc1)C(=O)O` reads 7.34% (inactive).
